Results as given in PubChem BioAssay (NCATS).
Records with an inconclusive call do not appear. A call without a number means that no potency is given here. Calls of active or inactive are those of the source. Unless noted, calls come from the whole dose curve; as a rule, active = well fitted inhibition curve with a large enough effect; inconclusive = small, poorly fitted or top-dose-only effect; inactive = flat fitted curve, though single readings scatter.

What was measured:
[1] = S16 Schwann cell PMP22 intronic element beta-lactamase assay (AID 624044; calls by dose curve; note: nearly all actives have a fitted effect of over 15% in size)
In short: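 Rat S16 Schwann cells with beta-Lac driven by a PMP22 intronic element, compound-treated 24 h at 37 °C. LiveBLAzer FRET B/G read: 460 nm normalized to potassium clavulanate vs DMSO; 535 nm FRET as viability; concentration-effect curves classified.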

[2] = tested on: 3D7; experiment: qHTS profiling for inhibitors of Plasmodium falciparum proliferation (AID 504749); note: nearly all actives have a fitted effect of over 60% in size; note: potency is the fitted concentration of half-maximal effect; settings: P. falciparum in erythrocytes, SYBR Green DNA, 72 h; series mostly up to 12.8 µM
In short: (§1)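 Parasite proliferation within erythrocytes, 72 h exposure. Endpoint: SYBR Green I fluorescence after overnight lysis at room temperature. Controls: 0.29 uM artemisinin, DMSO.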

[3] = tested on: AS120; experiment: as above; settings: P. falciparum in erythrocytes, SYBR Green DNA, 72 h; series mostly up to 12.8 µM
In short: as §1

[4] = tested on: ATS189; experiment: as above; settings: P. falciparum in erythrocytes, SYBR Green DNA, 72 h; series mostly up to 12.8 µM
In short: as §1

[5] = tested on: ATS95; experiment: as above; settings: P. falciparum in erythrocytes, SYBR Green DNA, 72 h; series mostly up to 12.8 µM
In short: as §1

[6] = tested on: CP201; experiment: as above; settings: P. falciparum in erythrocytes, SYBR Green DNA, 72 h; series mostly up to 12.8 µM
In short: as §1

[7] = tested on: CP217; experiment: as above; settings: P. falciparum in erythrocytes, SYBR Green DNA, 72 h; series mostly up to 12.8 µM
In short: as §1

[8] = tested on: CP238; experiment: as above; settings: P. falciparum in erythrocytes, SYBR Green DNA, 72 h; series mostly up to 12.8 µM
In short: as §1

[9] = tested on: CP252; experiment: as above; settings: P. falciparum in erythrocytes, SYBR Green DNA, 72 h; series mostly up to 12.8 µM
In short: as §1

[10] = tested on: CP262; experiment: as above; settings: P. falciparum in erythrocytes, SYBR Green DNA, 72 h; series mostly up to 12.8 µM
In short: as §1

[11] = tested on: CP266; experiment: as above; settings: P. falciparum in erythrocytes, SYBR Green DNA, 72 h; series mostly up to 12.8 µM
In short: as §1

[12] = tested on: CP297; experiment: as above; settings: P. falciparum in erythrocytes, SYBR Green DNA, 72 h; series mostly up to 12.8 µM
In short: as §1

[13] = tested on: CP305; experiment: as above; settings: P. falciparum in erythrocytes, SYBR Green DNA, 72 h; series mostly up to 12.8 µM
In short: as §1

[14] = tested on: CP315; experiment: as above; settings: P. falciparum in erythrocytes, SYBR Green DNA, 72 h; series mostly up to 12.8 µM
In short: as §1

[15] = tested on: CP329; experiment: as above; settings: P. falciparum in erythrocytes, SYBR Green DNA, 72 h; series mostly up to 12.8 µM
In short: as §1

[16] = tested on: DFO2036; experiment: as above; settings: P. falciparum in erythrocytes, SYBR Green DNA, 72 h; series mostly up to 12.8 µM
In short: as §1

[17] = tested on: N140; experiment: as above; settings: P. falciparum in erythrocytes, SYBR Green DNA, 72 h; series mostly up to 12.8 µM
In short: as §1

[18] = tested on: PC15; experiment: as above; settings: P. falciparum in erythrocytes, SYBR Green DNA, 72 h; series mostly up to 12.8 µM
In short: as §1

[19] = tested on: SC27B; experiment: as above; settings: P. falciparum in erythrocytes, SYBR Green DNA, 72 h; series mostly up to 12.8 µM
In short: as §1

[20] = tested on: W2; experiment: as above; settings: P. falciparum in erythrocytes, SYBR Green DNA, 72 h; series mostly up to 12.8 µM
In short: as §1

| Structure (SMILES) | Potency [1] | Potency [2] | Potency [3] | Potency [4] | Potency [5] | Potency [6] | Potency [7] | Potency [8] | Potency [9] | Potency [10] | Potency [11] | Potency [12] | Potency [13] | Potency [14] | Potency [15] | Potency [16] | Potency [17] | Potency [18] | Potency [19] | Potency [20] |
| --- | --- | --- | --- | --- | --- | --- | --- | --- | --- | --- | --- | --- | --- | --- | --- | --- | --- | --- | --- | --- |
| C[C@H]1CS(=O)(=O)CCN1/N=C\c1ccc([N+](=O)[O-])o1 | inactive | inactive | inactive | inactive | inactive | inactive | inactive | inactive | inactive | inactive | inactive | inactive | inactive | inactive | inactive | inactive | inactive | inactive | inactive | – |
| Cc1cccc(CN2CCN([C@@H](c3ccccc3)c3ccc(Cl)cc3)CC2)c1 | inactive | – | – | – | – | inactive | – | inactive | inactive | inactive | inactive | inactive | inactive | inactive | inactive | inactive | – | – | – | 3.22 µM (active) |
| CCOC(=O)O[C@@H](C)OC(=O)[C@@H]1N2C(=O)[C@@H](NC(=O)[C@@H](N)c3ccccc3)[C@H]2SC1(C)C | inactive | inactive | inactive | inactive | inactive | inactive | inactive | inactive | inactive | inactive | inactive | inactive | inactive | inactive | inactive | inactive | inactive | inactive | inactive | 5.73 µM (active) |
